# Data reported in article PMC4336329 (PLoS ONE, 2015).
# The campaign covered roughly 310,000 compounds. About 2,200 (0.71%) showed an effect of 50% or more. Effects have a minus sign here. Shown is part of a subset that was picked to be rich in strong results.
# Molecular target: human ether-à-go-go-related gene (hERG) potassium channel (human, UniProt Q12809)
# Experiment: primary screen, population patch clamp on CHO cells stably expressing hERG; higher = less effect of the substance
# Sequence of human ether-à-go-go-related gene (hERG) potassium channel (Q12809 whole entry, looked up): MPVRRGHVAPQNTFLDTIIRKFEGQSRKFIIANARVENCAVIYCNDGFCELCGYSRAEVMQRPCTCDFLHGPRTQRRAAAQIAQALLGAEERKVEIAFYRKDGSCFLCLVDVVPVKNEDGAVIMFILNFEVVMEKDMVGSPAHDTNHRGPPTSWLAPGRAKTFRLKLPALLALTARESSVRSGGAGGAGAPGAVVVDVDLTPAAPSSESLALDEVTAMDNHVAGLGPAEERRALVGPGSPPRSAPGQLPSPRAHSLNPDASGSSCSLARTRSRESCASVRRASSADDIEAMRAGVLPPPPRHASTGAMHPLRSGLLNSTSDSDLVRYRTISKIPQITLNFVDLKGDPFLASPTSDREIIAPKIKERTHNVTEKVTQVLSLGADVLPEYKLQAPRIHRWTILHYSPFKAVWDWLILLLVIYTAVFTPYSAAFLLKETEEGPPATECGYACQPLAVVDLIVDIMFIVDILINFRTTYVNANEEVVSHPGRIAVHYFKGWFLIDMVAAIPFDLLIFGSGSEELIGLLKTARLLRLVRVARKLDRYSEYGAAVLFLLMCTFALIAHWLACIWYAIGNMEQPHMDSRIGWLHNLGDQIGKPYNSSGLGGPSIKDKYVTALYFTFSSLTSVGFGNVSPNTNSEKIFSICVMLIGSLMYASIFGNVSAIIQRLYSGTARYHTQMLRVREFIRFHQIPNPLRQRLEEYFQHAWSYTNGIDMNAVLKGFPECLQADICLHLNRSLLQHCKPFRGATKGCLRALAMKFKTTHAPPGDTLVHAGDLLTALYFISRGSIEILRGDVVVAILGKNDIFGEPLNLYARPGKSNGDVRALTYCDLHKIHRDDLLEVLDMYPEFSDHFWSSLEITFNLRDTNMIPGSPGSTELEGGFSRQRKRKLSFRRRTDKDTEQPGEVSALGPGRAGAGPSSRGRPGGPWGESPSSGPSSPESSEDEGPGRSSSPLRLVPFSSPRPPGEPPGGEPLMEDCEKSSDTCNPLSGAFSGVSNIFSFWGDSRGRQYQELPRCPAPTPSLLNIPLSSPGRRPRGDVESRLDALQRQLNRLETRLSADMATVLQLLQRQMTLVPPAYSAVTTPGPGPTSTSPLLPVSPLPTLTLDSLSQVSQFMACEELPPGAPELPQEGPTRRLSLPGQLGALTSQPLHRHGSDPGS
row,SMILES,"hERG current change (%, negative = inhibition) at 1uM [%]"
1,CCOC(=O)C1(CC2CCCCO2)CCN(Cc2nccn2-c2cccc(C)c2)CC1 (stereo not shown),-1.48
2,Cc1onc(NC(=O)NC(=O)c2c(F)cccc2Cl)c1Br,10.4
3,CCN1/C(=C/C=C/C=C/c2sc3ccccc3[n+]2CC)Sc2ccccc21.[I-],-37.5
4,COc1cc(/C=C(\C#N)C(=O)Nc2ccccc2F)ccc1OCCN1CCOCC1,-25.6
5,Cc1ccc(Cn2c(=N)c(C(=O)NCCN3CCOCC3)cc3c(=O)n4ccccc4nc32)cc1,-8.25
6,CSc1ccccc1OCc1cc(C(=O)NC2CCc3ccccc32)no1 (stereo not shown),17.2
7,CN1C[C@@H]2C[C@@H](c3cccn3-c3nccs3)N3CCC[C@@]23C1=O,1.26
8,Cc1ccccc1C(=O)NNC(=S)Nc1cccc(C(F)(F)F)c1,13.2
9,CCN(CC)CCOC(=O)c1ccc(N/C=C(/C#N)c2nc(-c3cccc(OC)c3)cs2)cc1,13.7
10,COc1ccc(Nc2nc(NCCCN3CCOCC3)nc(N)c2[N+](=O)[O-])cc1,3.71
11,Cn1c(=O)[nH]c(=O)c2c1nc(SCCN1CCCCC1)n2Cc1ccccc1,-81.6
12,COc1cccc(NC(=S)N(CCCN2CCOCC2)C(C)c2cc3ccccc3o2)c1 (stereo not shown),10.6
13,CC1CN(CCCCOc2ccc(F)cc2)CC(C)O1.O=C(O)C(=O)O (stereo not shown),-4.39
14,COc1cc2c3nnc(-c4ccc(F)cc4)c-3cn(Cc3ccc(F)cc3)c2cc1OC,-5.13
15,Cc1cc(Cl)ccc1C(=O)C1CCCN(C2CCSCC2)C1 (stereo not shown),-49.3
16,CSc1ccc(CN2CCN(C(=O)c3ccc([N+](=O)[O-])cc3)CC2)cc1.O=C(O)C(=O)O,-78.1
17,Cc1ccc(OCCOCCN2CCN(C)CC2)c(C(C)(C)C)c1.O=C(O)C(=O)O,13.2
18,Cc1cc(C)cc(N(C(=O)CCC(=O)Nc2ccccn2)C(C(=O)NC(C)C)c2ccc(O)cc2)c1 (stereo not shown),1.99
19,Cc1ccc(N2CCN(CCCN3C(=O)C4CCCN4C3=O)CC2)cc1.Cl (stereo not shown),4.77
20,CN1/C(=C\C=C\C2=[N+](C)c3ccc4ccccc4c3C2(C)C)C(C)(C)c2ccccc21.[O-][Cl+3]([O-])([O-])[O-],-43.6
21,COc1ccc(-c2nc(CS(=O)CC(=O)NCc3ccco3)c(C)o2)cc1 (stereo not shown),-1.89
22,O=C(/C=C/c1cccc([N+](=O)[O-])c1)OC1CCCCC1=O (stereo not shown),9.96
23,O=C(/C=C/c1ccc(F)cc1)N1CCN(c2ncccn2)CC1,18.1

row,SMILES,"hERG current change (%, negative = inhibition) at 1uM [%]"
1,CC(C)CNS(=O)(=O)c1ccc(CCC(=O)N2CCN(c3ccccc3)CC2)cc1,-61.5
2,COc1ccc(OCC(O)CNC(=O)/C=C/c2cccc([N+](=O)[O-])c2)cc1 (stereo not shown),14.8
3,CCNC(=O)NC(=O)C(C)N1C(=O)NC(c2ccccc2)(c2ccccc2)C1=O (stereo not shown),-2.55
4,CCCCNC(=O)N1CCOCCOCCN(C(=O)NCCCC)CCOCCOCC1,7.75
5,COc1ccccc1NC(=O)N1CCCC1C(=O)Nc1ccc2c(c1)OCO2 (stereo not shown),2.76
6,C=CCNC(=O)CSc1ccc(Cl)cc1,13.7
7,CCN1CCc2c(sc(NC(=S)NC(=O)c3ccco3)c2C(N)=O)C1,15.8
8,CCNCCC(CCC(C)C)c1ccc2c(c1)OCO2 (stereo not shown),-64.3
9,CC(C)OCCCn1c(=N)c(C(N)=S)cc2c(=O)n3ccccc3nc21,-74.5
10,Cl.N=c1n(Cc2ccccc2)c2ccccc2n1CC(O)COc1ccccc1 (stereo not shown),-55.8
11,Cc1cccc(NC(=O)c2cc3c(=O)n4ccccc4nc3n(CC(C)C)c2=N)c1,-52.2
12,COc1ccc(C(=O)c2c3ccc(C(F)(F)F)cc3[n+]([O-])n2CCCC(N)=O)cc1,-21.6
13,CCOc1ccc(S(=O)(=O)NCC2CCCO2)c2ccccc12 (stereo not shown),4.4
14,COC(=O)c1ccc(CN2CCCC(C(=O)c3ccccc3OC)C2)cc1 (stereo not shown),-6.6
15,COc1cccc(-c2cccc(NC(=O)C3CCN(C4CCOCC4)CC3)c2)c1,-14.6
16,COc1cccc(NC(=S)NNC(=O)Cn2nc(C(F)(F)F)cc2C)c1,9.84
17,COc1cc2c(cc1OC)CN(c1nc(CN3CCCCC3)nc3sc4c(c13)CCCC4)CC2,-57.3
18,O=C(COC(=O)CCc1ccccc1)NCc1ccccc1,12.3
19,CCCCc1ccc(NC(=S)NN2CCOCC2)cc1,12.1
20,CC(=O)CC(c1ccccc1)c1c(O)c2ccccc2oc1=O.[Na] (stereo not shown),15.2
21,Cc1cc(C)n(Cc2ccc(NC(=O)c3ccc(COc4ccccc4Br)cc3)cc2)n1,-8.42
22,CNC(=O)C1=C(C)Nc2nc3ccccc3n2C1c1ccc(F)cc1 (stereo not shown),7.95
23,COc1ccc(NC(=O)Nc2cccc(OC)c2)cc1,-2.63

row,SMILES,"hERG current change (%, negative = inhibition) at 1uM [%]"
1,CCCCN(C)C(=O)C1CCN(CCCc2ccccc2)CC1.O=C(O)C(=O)O,-73.6
2,CCC(=O)n1nc(-c2ccc(Cl)cc2)nc1NCc1ccccc1,8.9
3,CCCOc1ccc(N2CC(C(=O)Nc3ccccc3C(=O)NCc3ccco3)CC2=O)cc1 (stereo not shown),-29.5
4,O=C(O)C(=O)O.OCC1CCCCN1CC(O)COC(c1ccc(F)cc1)c1ccc(F)cc1 (stereo not shown),-60.9
5,CC(C)n1cc(CN2CCC(n3nccc3NC(=O)C3CCCC3)CC2)cn1,6.1
6,CCC(C)Sc1nc2c(c(=O)[nH]c(=O)n2C)n1Cc1ccc(Cl)cc1 (stereo not shown),2.15
7,CC(C)(C)OC(=O)NCCCCCc1nnc(SCc2ccc(F)cc2)o1,3.71
8,COc1ccc(-c2csc(N(CCCN(C)C)C(=O)c3ccccc3C)n2)cc1.Cl,-2.13
9,COc1ccc(NC(=O)CN2CCN(CC(=O)Nc3ccc(OC)cc3)CC2)cc1,-85.6
10,COc1ccc2[nH]c3c(NCCN(C(C)C)C(C)C)ncnc3c2c1,-71.9
11,O=C(O)C(Cc1c[nH]c2ccccc12)NS(=O)(=O)c1ccc(Cl)c(C(F)(F)F)c1 (stereo not shown),7.86
12,CCOC(=O)C1(Cc2ccc(Cl)cc2)CCN(C(C)CCn2cccn2)CC1 (stereo not shown),-87.1
13,O=C(NCC1CCCN(Cc2cccc(C(F)(F)F)c2)C1)c1ccc(F)cc1 (stereo not shown),-5.71
14,Cc1cc(C(=O)NC2CCCc3c2cnn3-c2ccc(C(C)(C)C)cc2)nn1C (stereo not shown),16.5
15,COc1ccc(C(=O)NC(=S)Nc2ccc(S(=O)(=O)Nc3cc(OC)nc(OC)n3)cc2)cc1,13.7
16,S=C(NCc1ccncc1)Nc1ccccc1,7.34
17,CCOc1ccc(NC(=O)COc2ccc(C(=O)NCCc3ccccc3)cc2)cc1,3.64
18,O=c1[nH]c(=O)n(CCC2=CCCCC2)c(O)c1C=NCc1cccnc1,9.06
19,CCCCn1c(SCC(=O)N2CCOCC2)nc2ccccc2c1=O,-39.4
20,O=C(Nc1ccnn1C1CCN(Cc2ccc3nonc3c2)CC1)c1cccc(F)c1,-1.92
21,COc1cc(OC)cc(C(=O)NCC(=O)OC2CCCCC2=O)c1 (stereo not shown),-1.67
22,COc1ccc(Br)cc1C(=O)Nc1cccc(C)c1C,2.14
23,C=C1CC(C)OC(c2ccccc2OCC(O)CN2CCCCC2)C1 (stereo not shown),-63.3

row,SMILES,"hERG current change (%, negative = inhibition) at 1uM [%]"
1,COCCn1c(SCC(=O)N2CCC(C)CC2)nc2ccccc2c1=O,-57.9
2,COc1cc(C(=O)Nc2ccc(C)cc2)c2ccccc2n1,7.49
3,COc1nnc(-c2ccc(C)c(S(=O)(=O)NC(C)C)c2)c2ccccc12,-5.36
4,CN(Cc1cccc2cnccc12)C(=O)CCc1nnc(CCc2ccccc2)o1,-5.46
5,O=C(COc1ccc(S(=O)(=O)N2CCOCC2)cc1)N1CCCCCC1,25.1
6,COc1ccc(CC2(CO)CCN(Cc3cnn(-c4ccccc4OC)c3)CC2)cc1,-48.4
7,COc1ccc(CCN2CC(C(=O)N(C)CCOc3ccccc3)CCC2=O)cc1 (stereo not shown),-34.3
8,COc1ccc(CNC(=O)c2cc(COc3c(F)cccc3F)on2)cc1OC,7.12
9,Cc1ccc(Cn2cnc3ccccc32)cc1,13
10,CCOc1ccc(N/C(N)=N/c2nc(C)cc(C)n2)cc1,4.81
11,c1ccc(C(c2nnnn2C2CCCCC2)N2CCc3ccccc3C2)nc1 (stereo not shown),7.86
12,S=c1[nH]nc(-c2ccncc2)n1/N=C/c1cccc(Cl)c1,8.7
13,Cc1nc2ccccc2cc1C(=O)Nc1ccccc1Cl,3.5
14,CC(C)Cc1ccc(C(C)C(=N)N)cc1.Cl (stereo not shown),10.2
15,Cc1ccc(/C=C/C(=O)N2CCCN(C(=O)/C=C/c3ccc(C)cc3)CC2)cc1,-53.5
16,CCOc1ccc(CN2CCN(Cc3cccn3-c3cccnc3)CC2CCO)cc1 (stereo not shown),-86.3
17,NS(=O)(=O)c1cccc2c1c([N+](=O)[O-])cc1nc([O-])c([O-])nc12.[Na+],20.2
18,COc1ccc(/[N+]([O-])=C/c2ccoc2)cc1,14
19,CCCc1[nH]n(-c2ccc([N+](=O)[O-])cc2)c(=O)c1C=NCCc1ccc(OC)c(OC)c1,4.23
20,Cc1ccccc1C(=O)Nc1ccnn1C1CCN(Cc2ccccn2)CC1,-14.6
21,O=C(Cn1cnc2c(NC(=O)OCc3ccccc3)ncnc21)NCc1ccccn1,0.393
22,C=Cc1ccc(Cn2c(=O)n(C)c(=O)c3sccc32)cc1,12.4
